Measured values reported in PubChem BioAssay (Tox21).
Several values for one entry are separate records, joined by “and”; a condition that tells them apart may be missing. Equal values may be shown once. Inconclusive results are not listed. Activity calls are given as the source filed them. Calls follow the shape of the dose curve; as a rule, active = well fitted cell-killing curve with a large enough effect in the repeat runs; inconclusive = weak or mixed curves; inactive = flat fitted curve, though single readings scatter.

Assay: qHTS RealTime-Glo MT Cell Viability Assay in HepG2 cells - 8 hour (AID 1224873); also: nearly all actives have a fitted effect of over 55% in size
Details: RealTime-Glo luminescence; series mostly up to 76.8 µM; viability change, negative = cytotoxic: at the top concentration
From the text: National Center for Advancing Translational Sciences [NCATS]
NIH Chemical Genomics Center [NCGC]
U.S. Environmental Protection Agency [EPA]
National Institutes of Environmental Health Sciences [NIEHS]
National Toxicology Program [NTP]
U.S. Food and Drug Administration [FDA]
Measure of cell viability is critical in the cell-base assay. Analysis of cell viability is necessary for the characterization of cell responses to cytotoxic drugs and environmental stress. A RealTime-Glo MT Cell Viability Assay to monitor cell viability in real time of continues cell culture during 40 hours of compound treatment was used to screen Tox21 10K library compounds in HepG2 cells. The RealTime-Glo MT Cell Viability Assay is a nonlytic, homogeneous, bioluminescent method to measure cell viability in real time using a simple, plate-based method. The assay involves adding NanoLuc luciferase and a cell-permeant prosubstrate to cells in culture. Viable cells reduce the proprietary prosubstrate to generate a substrate for NanoLuc luciferase. This substrate diffuses from cells into the surrounding culture medium, where it is rapidly used by the NanoLuc Enzyme to produce a luminescent signal. The signal correlates with the number of viable cells, making the assay well suited for cytotoxicity studies.
Tox21 Assay Protocol Summary:
The mixture of HepG2 cell suspension and reagents were dispensed at 600cells/6 ul/well in 1536-well tissue culture treated black solid bottom plates using a Multidrop dispenser. After the assay plates were incubated at a 37 C/5% CO2 incubator for 5 hours, 23 nL of compounds dissolved in DMSO, positive and negative controls was transferred to the assay plate by a pintool work station. The plates were incubated at 37 C for 40 hours. The luminescence intensity were measured at 0h, 8h, 16h, 24h, 32h and 40h time points using ViewLux plate reader during compound treatment.
% is scaled to controls: 0 for no effect and ±100 for the full control effect; potency is read from the fitted curve at half-maximal effect.

Compound	viability change, negative = cytotoxic	Potency
N#CC1(N=NC2(C#N)CCCCC2)CCCCC1	-2.22% (inactive)	
OCC1CO1 (stereo not given)		inactive
C[N+]1(CCF)[C@@H]2CC[C@H]1CC(OC(=O)C(O)(c1ccccc1)c1ccccc1)C2 (stereo not given in full)	9.92% [at 35.3 µM] (inactive)	
CCCSP(=S)(OCC)Oc1ccc(SC)cc1 (stereo not given)	-13.6% (inactive)	
O=C(N/N=C/c1ccc([N+](=O)[O-])o1)c1cc([N+](=O)[O-])cc([N+](=O)[O-])c1O	-9.13% [at 35.3 µM] (inactive)	
N#CC(C#N)=Cc1ccc(O)c(O)c1	0.364% [at 35.3 µM] (inactive)	
CCOP(=S)(OCC)Oc1ccc(S(C)=O)cc1 (stereo not given)	4.39% (inactive)	
Cc1nnc(-c2ccccc2)c(=O)n1N	1.26% (inactive)	
COc1ccc2c(c1OC)C(=O)O[C@H]2[C@@H]1c2cc3c(cc2CCN1C)OCO3	-8.51% [at 35.3 µM] (inactive)	
COc1cc(CC(C)N)c(OC)cc1Br (stereo not given)	-4.48% (inactive)	
c1ccc2c(c1)sc1ccccc12		inactive
O=C(NCNC(=O)NC1C(=O)NC(=O)N1CO)NC1C(=O)NC(=O)N1CO (stereo not given)	-0.632% (inactive)	
O=CC=O	4.65% (inactive)	
[Cl-].[Cl-].[Hg+2]		48.8 µM (active) and 3.89 µM (active)
O=C(Cc1ccccc1)OCCc1ccccc1	-4.08% (inactive)	
CCC1CCC(=O)O1 (stereo not given)	2.97% (inactive)	
CC(=O)OC(c1ccccc1)C(Cl)(Cl)Cl (stereo not given)	-10.9% (inactive)	
NP(N)(=O)NC(=O)c1ccc(F)cc1	2.83% [at 35.3 µM] (inactive)	
CC(C)(C#N)C(C)(C)C#N	0.496% (inactive)	
O=C(N[C@H]1CN2CCC1CC2)c1ccc2c(c1)OCCO2	0.0774% (inactive)	

Compound	viability change, negative = cytotoxic	Potency
Cc1cnc(C2=NC(C)(C(C)C)C(=O)N2)c(C(=O)O)c1 (stereo not given)	-0.596% (inactive)	
CC(C)OC(=O)Cc1ccccc1	-1.91% (inactive)	
Clc1ccc2ccccc2c1	-0.78% (inactive)	
CCOC(=O)NC(O)C(Cl)(Cl)Cl (stereo not given)	0.143% [at 35.3 µM] (inactive)	
C1CS1	1.79% (inactive)	
CCCCC(CC)CO[N+](=O)[O-] (stereo not given)	3.59% (inactive)	
CCSCc1ccccc1OC(=O)NC	-9.39% (inactive)	
CCCCC#N	-1.75% (inactive)	
C=C(Cl)Cl	0.435% (inactive)	
CCOP(=S)(OCC)SCSc1cc(Cl)ccc1Cl	3.42% (inactive)	
C[C@]12C=CC3=C4CCC(=O)C=C4CC[C@H]3[C@@H]1CC[C@@H]2O		inactive
CCN(C(C)=O)c1cccc(-c2ccnc3c(C#N)cnn23)c1	0.125% [at 35.3 µM] (inactive)	
O=S(=O)(c1ccccc1)c1ccccc1	0.0679% (inactive)	
CC(C)(C)NCC(O)c1cc(Cl)c(N)c(C(F)(F)F)c1 (stereo not given)	0.124% [at 35.3 µM] (inactive)	
CC[N+]1(C)CCCC(OC(=O)C(O)(c2ccccc2)c2ccccc2)C1 (stereo not given)	4.81% [at 35.3 µM] (inactive)	
COCc1cnc(C2=NC(C)(C(C)C)C(=O)N2)c(C(=O)O)c1 (stereo not given)	2.57% (inactive)	
c1ccc2c(c1)-c1cccc3cccc-2c13		inactive
CCCBr	-0.319% (inactive)	
CNC(=O)Oc1cccc(N=CN(C)C)c1	-0.0179% (inactive)	
CC(C)(C)OOC(C)(C)CCC(C)(C)OOC(C)(C)C	-2.08% (inactive)	
